# Out of some 420,000 compounds screened, about 64,000 (15%) were called active. Another 27% or so got no clear call; they are omitted. Calls follow the shape of the dose curve; as a rule, active = well fitted inhibition curve with a large enough effect; inconclusive = small, poorly fitted or top-dose-only effect; inactive = flat fitted curve, though single readings scatter. These entries were drawn from the full list. A call without a number means that no potency is given here.
# Assay: qHTS for Inhibitors of human tyrosyl-DNA phosphodiesterase 1 (TDP1): qHTS in cells in absence of CPT; also: nearly all actives have a fitted effect of over 55% in size
# Conditions: DT40 Tdp1-/- hTDP1 cells, no CPT, ATP luminescence, 48 h; activity change, negative = growth inhibition: at 46.2 µM (top of the series)
# In short: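 Readout: luminescence from CellTiter-Glo after 30 min in the dark at RT. Cells: DT40 Tdp1-/- with stable hTDP1, 400/well. Exposure: compounds alone, ≥48 hr, 37 °C.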
# Potency is read from the fitted curve at half-maximal effect.
row,Compound,Potency
1,CCOC(=O)c1ccc(NC(=O)c2c(NCc3cccc(OC)c3)sc3c2CCC3)cc1,11.6 µM (active)
2,O=C(CN1C(=O)CCS(=O)(=O)c2ccccc21)NCc1ccc(F)cc1,inactive
3,CCN(CCCNC(=O)CCn1c(=O)[nH]c2ccsc2c1=O)c1ccccc1,inactive
4,Cc1cc(C(=O)CC#N)c(C)n1-c1c(C)n(C)n(-c2ccccc2)c1=O,inactive
5,COc1ccccc1NC(=O)c1cc(N2C(=O)C3C4CCC(C4)C3C2=O)ccc1Cl (configuration not stated),inactive
6,Cc1noc(C)c1-c1cc(NCc2cccnc2)ncn1,inactive
7,CCn1c2ccccc2c2cc(CC(N)=O)ccc21,inactive
8,Nc1nc(CSc2nnnn2-c2ccccc2)nc(Nc2ccccc2)n1,inactive
9,CC(C)NC(=O)c1ccccc1S(=O)c1ccccc1C#N (configuration not stated),inactive
10,O=C(COC(=O)CNC(=O)C1CCCCC1)Nc1cccc(F)c1,inactive
11,C[C@H](CO)N1C[C@H](C)[C@@H](CN(C)S(=O)(=O)c2ccc(F)cc2)Oc2c(NC(=O)Nc3ccccc3)cccc2C1=O,inactive
12,Cn1c(N)c(C(=O)COC(=O)COc2ccc(Cl)cc2)c(=O)n(C)c1=O,inactive
13,Cc1ncn(C23CC4CC(CC(O)(C4)C2)C3)n1,inactive
14,O=C(c1ccc(C(F)(F)F)cc1)N1CCC(c2nc(-c3ccc(S(=O)(=O)N4CCCC4)cc3)no2)CC1,18.4 µM (active)
15,O=C(/C=C/c1ccc(Cl)cc1Cl)NCc1ccco1,inactive
16,COc1ccc(NC(=O)CSc2nncc(=O)n2N)cc1OC,inactive
17,Cc1cnc(CNc2cc(-c3c(C)noc3C)ncn2)cn1,inactive
18,O=C(Nc1cccc(NC(=O)c2ccco2)c1)c1cnccn1,inactive
19,Cc1ccc(/C=N/NC(=O)CNC(=O)COc2ccccc2)o1,inactive
20,CCCCCNC(=O)C1C(=O)Nc2ccccc2C(=O)N1C(C)(C)C (configuration not stated),inactive
21,Cc1ccc(C(=O)O)cc1NC(=O)c1ccc(Cn2nc(C)c(Cl)c2C)o1,inactive
22,Cc1cc(NC(C)C)n2c(nc3ccccc32)c1C#N,inactive
23,Cc1cc(C2=NNC(=Nc3ccc(S(=O)(=O)N4CCOCC4)cc3)SC2)c(C)n1CC1CCCO1 (configuration not stated),2.91 µM (active)
24,COc1ccccc1C(=O)NCc1nnc(SC(C)C(=O)Nc2nccs2)n1C (configuration not stated),inactive
25,Cc1csc(=Nc2ccccc2)n1CCO,inactive
26,CC1=CC(C)(C)Nc2ccc(OC(=O)CN3C(=O)C4CCCCC4C3=O)cc21 (configuration not stated),2.31 µM (active)

row,Compound,Potency
1,COC(=O)c1ccc(CNC(=O)C2CCC(=O)N(Cc3cccc(F)c3)C2)cc1 (configuration not stated),inactive
2,CC(Oc1ccc(F)cc1)C(=O)N1CCN(c2ncccn2)CC1 (configuration not stated),inactive
3,CCOC(=O)C1CCN(C(=O)C2CCN(S(=O)(=O)c3c(C)noc3C)CC2)CC1,inactive
4,Cc1[nH]c2c(C(=O)N3CCCC(CCC(=O)NCc4ccccc4F)C3)cccc2c1C (configuration not stated),20.6 µM (active)
5,CCCS(=O)(=O)N1CCCC(C(=O)NCc2ccco2)C1 (configuration not stated),inactive
6,COc1cccc(-c2cnc(C(O)c3ccccc3OC)[nH]2)c1 (configuration not stated),inactive
7,Cc1cc(C)nc(SCc2nnc(SCC(=O)Nc3ncc(C)s3)n2Cc2ccco2)n1,inactive
8,Cc1ccc(-c2cc(C(=O)NN)n[nH]2)o1,inactive
9,Cc1ccc(Cl)cc1NC(=O)CSc1nccn1C,inactive
10,CCc1nnc(NC(=O)Cc2cccs2)s1,inactive
11,C=CCn1c(P(C)(=O)O)nc2ccccc21,inactive
12,O=C1Nc2c(Br)cc(Br)cc2C1(O)N1CCOCC1 (configuration not stated),3.66 µM (active)
13,CCCCC(=O)Nc1ccc2c(c1)OCCO2,inactive
14,COc1ccc(/C(C)=N/N2CCOCC2)c(O)c1,inactive
15,CCCc1ccc(OCC(O)CN2CCN(C(=O)OCC)CC2)cc1 (configuration not stated),inactive
16,O=C(Cc1ccc(NC(=O)C2CCCN(C(=O)CCc3ccccc3)C2)cc1)Nc1ccc(C(=O)N2CCOCC2)cc1 (configuration not stated),18.4 µM (active)
17,COc1ccc(/C(N)=N/OC(=O)Cc2ccccc2)cc1,inactive
18,COc1cccc(Cn2c(SCc3ccc(C(=O)N4CCC(C)CC4)cc3)nc3ccncc32)c1,20.6 µM (active)
19,CN(C)C(=O)c1nc2ccc(Cl)cn2c1CN1CCN(c2ncccn2)CC1,inactive
20,COc1ccc2[nH]c(=S)cc(C)c2c1,inactive
21,CC(C)S(=O)(=O)c1oc(-c2ccc(F)cc2)nc1S(=O)(=O)c1ccc(F)cc1,0.326 µM (active)
22,CCOC(=O)C1CSC(CC(=O)Nc2ccc(OCC)cc2)C(=O)N1 (configuration not stated),inactive
23,CSCCC(NC(=O)c1ccccc1)C(=O)N1CCN(Cc2ccc(Cl)cc2)CC1 (configuration not stated),10.3 µM (active)
24,CCn1c(SCC(=O)Nc2ccc(S(=O)(=O)Nc3onc(C)c3C)cc2)nnc1-c1ccccc1,inactive
25,Cc1cccc(-n2cnc(C(=O)Nc3cccnc3)c2)n1,inactive
26,CCC(=O)Nc1nc(OC)cc(OC)n1,inactive

# From PubChem BioAssay AID686978 (National Center for Advancing Translational Sciences (NCATS), 2013)
